Assay outcomes: PubChem, Broad Institute
PRC2 inh: EZH2 (human) methyltransferase inhibition; inhibition, % at 12.5 µM; Q15910; PRC2 H3K27 methylation, DELFIA TRF, 1 h; 57,000 compounds, 0.35% hits;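 active means mean inhibition of replicates at least 50% and every single replicate also reaching 50%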;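 further: dimethyl H3K27 on biotinylated H3 21-44 peptide detected by antibody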
Hits are given with their value; . = inactive. This is one part of a sample in which hits are shown more often than they occur.

SMILES	PRC2 inh
CCC1(C)Cc2ccccc2-c2nc3[nH]nc(SCC(=O)Nc4ccc(OC)c(Cl)c4)n3c(=O)c21 (configuration not stated)	60
O=C(O)CCCCCC(=O)N/N=C/c1ccc(N(c2ccccc2)c2ccccc2)cc1	60.9
C=CCOC(=O)[C@H]1[C@@H]2C(=O)O[C@@H](c3ccccc3)[C@@H](c3ccccc3)N2[C@@H](c2ccc(OCCOC(=O)[C@@H]3C[C@@H]4C(=O)N[C@@H](Cc5ccccc5)C(=O)N4[C@@H]3c3cccc(OCCO)c3)cc2)[C@]12C(=O)Nc1ccc(I)cc12	.
O=C(O)CCc1ccc(-c2ccccc2)n1-c1ccc([N+](=O)[O-])cc1	.
Cc1cc(CSc2cc(C)c(Cl)cc2C)no1	56.2
CCOC(=O)C1=C(C)Nc2ncnn2C1c1ccccc1[N+](=O)[O-] (configuration not stated)	.
O=C(COc1ccc([N+](=O)[O-])cc1)Nc1ccccc1OC(F)F	.
CCOc1cc(/C=C2\SC(=S)NC2=O)cc(Cl)c1OC(=O)c1ccc(OC)cc1	66.9
CN(C1CCCCC1)S(=O)(=O)c1cc(Br)cc2c1N(C(=O)C1CC1)CC2	.
C[C@H]1CN([C@@H](C)CO)S(=O)(=O)c2ccc(Br)cc2O[C@H]1CN(C)Cc1ccccc1	.
Cc1ccc(NC(=O)CCC(=O)c2ccc(Oc3ccccc3)cc2)cc1	52.3
Cc1cccc(C)c1OCC(=O)Nc1sc(C)c(C)c1C(N)=O	.
CC1OC(OCC2OC(Oc3c(-c4ccc(O)c(O)c4)oc4cc(O)cc(O)c4c3=O)C(O)C(O)C2O)C(O)C(O)C1O (configuration not stated)	.
O=C(CSc1n[nH]c(-c2ccc(Cl)cc2)n1)Nc1ccc(Br)c(Cl)c1	.
COc1cccc(C#Cc2cnc3c(c2)C(=O)N([C@@H](C)CO)C[C@@H](C)[C@@H](CN(C)C(=O)C2CCCCC2)O3)c1	.
CC(Sc1nc2ccccc2[nH]1)C(=O)Nc1cccc(Cl)c1 (configuration not stated)	.
Cc1cc(C(F)(F)F)nc(SCc2cccc(C(=O)O)c2)n1	.
COc1cc(-c2oc3cc(O)cc(O)c3c(=O)c2OC2OC(CO[C@@H]3O[C@@H](C)[C@H](O)[C@@H](O)[C@H]3O)C(O)C(O)C2O)ccc1O (some centres not stated)	.
N#Cc1c(-c2ccccc2)nc(SCC(=O)N(c2ccccc2)c2ccccc2)[nH]c1=O	52
Cc1ccc(S(=O)(=O)NC(C)C(=O)Nc2ccc(Oc3ccccc3)cc2)cc1 (configuration not stated)	.
Cc1ccc(NC(=O)CSc2nc(-c3ccccc3)cc(=O)[nH]2)cc1Cl	.
Oc1ccc([C@H]2Oc3cc(O)cc(O)c3C[C@H]2O)cc1	.
O=C(O)c1cccc(CSc2n[nH]c(-c3ccc(Cl)cc3)n2)c1	.
Cc1cc(C)c(NC(=O)CN(C)S(=O)(=O)c2ccc(Cl)cc2)c(C)c1	.
COc1cc(O)c2c(c1)OC(c1ccc(O)cc1)CC2=O (configuration not stated)	.
SMILES	PRC2 inh
C[C@H]1CN([C@@H](C)CO)C(=O)c2cc(NS(=O)(=O)c3cccs3)ccc2O[C@@H]1CN(C)Cc1ccccc1	.
C[C@H]1CN([C@@H](C)CO)S(=O)(=O)c2ccc(C3=CCCC3)cc2O[C@@H]1CN(C)C(=O)CC1CC1	.
COC(=O)c1cc(NC(=O)CSc2nc(C)cc(C)n2)cc(C(=O)OC)c1	.
Oc1ccc([C@@H]2Oc3cc(O)cc(O)c3C[C@@H]2O)cc1	89.3
CC(C)(C)c1ccc(OCC(=O)NCc2cccnc2)c(Br)c1	.
COc1ccc(C)cc1N(CC(=O)Nc1ccccc1C(F)(F)F)S(C)(=O)=O	.
N#Cc1ccc(/C=N/NC(=O)CCCCCC(=O)O)cc1	.
COc1ccc([N+](=O)[O-])cc1NC(=O)CN(c1cc(C(F)(F)F)ccc1Cl)S(C)(=O)=O	.
COc1cccc(C#Cc2cnc3c(c2)C(=O)N([C@@H](C)CO)C[C@H](C)[C@H](CN(C)C(=O)C2CCC2)O3)c1	.
C/C(=C/C(=O)O)CCC1C(C)CCC2C(C)(C=O)C(O)CCC12C (configuration not stated)	.
NC(=O)COc1ccc(/C=N/NC(=O)c2ccc(C(=O)NO)cc2)cc1	.
